Calls of active or inactive are those of the source.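 How the source made its calls, unless noted: active means inhibition at or above 50% at 10 µM; inactive means inhibition below 50%.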
Experiments:
[1] = inhibitors of TNFa-induced NFkB p65 translocation, primary screen, imaging, HUVEC, MLSMR starter and 10KST1 sets (AID 438;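 active means inhibition above 20% together with a positive visual image hit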;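 further: compound added about 3h40 before a 20 min TNFalpha stimulation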;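 on inhibition: signal is the nuclear over cytoplasmic p65 intensity ratio per well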); conditions: HUVEC TNFa-induced p65 nuclear translocation; cell count: measured here: nuclei count (cytotoxicity indicator), at 2.08 µM; inhibition: at 2 µM, stronger effect = higher value, 0% TNFa-plus-vehicle, 100% no-TNFa wells
[2] = inhibitors of mutant huntingtin aggregation, primary screen, imaging, exon1htt(103Q)mCFP cells, high-content imaging (AID 483;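 active means visual image review flags a hit and inhibition of aggregation exceeds 20%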;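 further: compound exposure lasted 3 days before fixation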;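 on nuclei count: percent of the per-plate median nuclei count of sample wells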); conditions: exon1htt(103Q)mCFP cell line, aggregate imaging, at 2 µM; inhibition of aggregation: stronger effect = higher value; nuclei count: measured here: cell count, toxicity
[3] = inhibitors of E-selectin induction by TNFa, primary screen, imaging, HUVEC, immunofluorescence, MLSMR starter and 10KST1 sets (AID 487;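 active means visually confirmed hit in the image check and inhibition above 20%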;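 on inhibition: signal is fraction of cell area covered by stained E-selectin grains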;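 on nuclei count: 100% = median nuclei count of all wells on the same plate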); conditions: HUVEC TNFalpha-induced E-selectin immunofluorescence imaging, at 2 µM; inhibition: stronger effect = higher value; nuclei count: measured here: cell number, toxicity
[4] = target: Voltage-gated potassium channel subunit beta-2 (Rattus norvegicus) (UniProt P62483); assay: KvBeta enzyme negative modulators, primary screen, biochemical, NADPH fluorescence (AID 622;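 active means fluorescence slope higher than the sample average by over 3 SD, cut at about -0.22 in these data, passing the limit was not always enough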;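 further: slope of raw intensity against log time taken from 70 to 1610 s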); conditions: recombinant KvBeta, 4-cyanobenzaldehyde reduction, at 10 µM, stronger effect = higher value
[5] = target: Voltage-gated potassium channel subunit beta-2 (Rattus norvegicus) (UniProt P62483); assay: KvBeta positive modulators, primary screen, biochemical, NADPH fluorescence (AID 623;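 active means NADPH fluorescence slope more negative than the mean of all samples by about 3 SD, 99.7% confidence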;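 further: fluorescence intensity change per second fitted from 20 to 320 s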); conditions: Recombinant KvBeta, NADPH fluorescence decrease slope, 10 min; at 10 µM; stronger effect = lower value
[6] = target: Alpha-2C adrenergic receptor (Homo sapiens) (UniProt P18825); assay: modulators of alpha2C/GIRK thallium flux, primary screen, cell-based, HEK293 alpha2C/GIRK1/2 (AID 624;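 active means fluorescence slope after compound addition differing from the mean of all screened samples at 99.7% confidence, in either direction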;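 further: slope of fluorescence ratio to pre-addition baseline per second over 15 to 24 s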); conditions: thallium flux BTC fluorescence, at 10 µM, actives lie on both sides
[7] = inhibitors of Sendai virus-induced IRF3 signaling, primary screen, TLR/RLR signaling modifier project, cell-based, Sendai virus stimulus, luciferase, 10K MLSCN set (AID 602276); conditions: HEK293 RL24 IRF3 luciferase reporter, at 10 µM, stronger effect = higher value;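 further: firefly luciferase from ISG56 promoter only with Renilla not read in this screen; 0% = Sendai virus plus DMSO and 100% = medium plus DMSO without virus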
[8] = inhibitors of poly I:C-induced TLR3 signaling, primary screen, cell-based, poly I:C stimulus, luciferase, 10K MLSCN set (AID 602277;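 active means inhibition of the reporter signal at or above 50%; inactive means inhibition below 50%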); conditions: HEK293-TLR3 RL24 IRF3 luciferase reporter, at 10 µM, stronger effect = higher value

Sequence of Voltage-gated potassium channel subunit beta-2 (Rattus norvegicus) (P62483 whole entry, looked up): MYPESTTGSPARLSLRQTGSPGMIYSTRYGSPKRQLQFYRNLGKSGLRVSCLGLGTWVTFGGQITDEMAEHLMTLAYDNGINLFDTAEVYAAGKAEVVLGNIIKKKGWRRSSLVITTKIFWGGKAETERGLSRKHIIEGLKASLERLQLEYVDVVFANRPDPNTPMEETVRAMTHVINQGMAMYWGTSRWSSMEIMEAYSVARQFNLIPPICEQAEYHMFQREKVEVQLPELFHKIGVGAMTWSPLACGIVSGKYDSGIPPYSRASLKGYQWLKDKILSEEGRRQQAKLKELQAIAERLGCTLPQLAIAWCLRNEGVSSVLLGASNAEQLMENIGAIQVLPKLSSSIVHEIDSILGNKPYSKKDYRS
Sequence of Alpha-2C adrenergic receptor (Homo sapiens) (P18825 whole entry, looked up): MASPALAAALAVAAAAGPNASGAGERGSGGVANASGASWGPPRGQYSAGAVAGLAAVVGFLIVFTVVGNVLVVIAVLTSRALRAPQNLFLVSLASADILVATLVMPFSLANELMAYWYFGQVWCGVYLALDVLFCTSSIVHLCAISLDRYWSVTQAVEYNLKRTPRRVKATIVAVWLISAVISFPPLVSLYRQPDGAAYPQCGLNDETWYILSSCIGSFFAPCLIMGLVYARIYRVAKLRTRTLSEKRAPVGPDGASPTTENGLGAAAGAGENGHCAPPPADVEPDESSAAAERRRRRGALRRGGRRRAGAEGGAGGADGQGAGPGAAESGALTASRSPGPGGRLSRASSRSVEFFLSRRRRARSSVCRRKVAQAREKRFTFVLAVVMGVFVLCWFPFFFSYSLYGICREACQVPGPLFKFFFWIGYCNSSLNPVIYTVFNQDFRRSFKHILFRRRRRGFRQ

| SMILES | cell count [1] | inhibition [1] | inhibition of aggregation [2] | nuclei count [2] [%] | inhibition [3] | nuclei count [3] [%] | fluorescence slope [4] | NADPH fluorescence slope [5] | slope [6] | inhibition [7] | inhibition [8] |
| --- | --- | --- | --- | --- | --- | --- | --- | --- | --- | --- | --- |
| CCCCN(C)C(=O)c1ccc(CS(=O)(=O)c2ccccc2C)o1 | 315 | -10.4% (inactive) | 10.5% (inactive) | 65.2 | -44.3% (inactive) | 111 | -0.569 (inactive) | -1.2e-05 (inactive) | 0.00658 (inactive) | 7.73% (inactive) | 13.7% (inactive) |
| O=C(CN1CCN(Cc2ccccc2)CC1)Nc1ccc(Cl)cn1 | 615 | -12.7% (inactive) | 19.3% (inactive) | 81.8 | -26% (inactive) | 92 | -0.502 (inactive) | -2.1e-05 (inactive) | 0.00402 (inactive) | 17.4% (inactive) | 29.5% (inactive) |
| CCOC(=O)C1CCCN(C(=O)c2cn(C)c(=O)c3cc(OC)c(OC)cc23)C1 (stereo not drawn) | 746 | -16.1% (inactive) | -3.6% (inactive) | 110 | 0.3% (inactive) | 110 | -0.468 (inactive) | -1e-06 (inactive) | 0.00726 (inactive) | 6.66% (inactive) | 15.1% (inactive) |
| Cc1cccc(Cc2c(C)nc3nc(SCC(=O)NCc4ccco4)nn3c2C)c1 | 389 | 0.3% (inactive) | 5.8% (inactive) | 85.7 | -79.7% (inactive) | 101 | -0.463 (inactive) | -5.1e-07 (inactive) | 0.00687 (inactive) | 10.8% (inactive) | 27.6% (inactive) |
| O=C(CCC(=O)N1CCc2ccccc2C1)N1CCN(S(=O)(=O)c2ccccc2)CC1 | 361 | -2.5% (inactive) | -6.9% (inactive) | 131 | -14.3% (inactive) | 102 | -0.45 (inactive) | -1.8e-05 (inactive) | 0.00506 (inactive) | -9.4% (inactive) | 5.93% (inactive) |
| Cc1cccc(C(=O)N2CCC(n3nnc4cc(F)ccc43)CC2)c1 | 695 | -12.5% (inactive) | -26.4% (inactive) | 101 | 13.4% (inactive) | 106 | -0.325 (inactive) | -2e-05 (inactive) | 0.0067 (inactive) | 5.99% (inactive) | 6.27% (inactive) |
| Cc1cccc(Nc2nc3c(c(=O)n(C)c(=O)n3C)n2Cc2ccccc2)c1 | 470 | 7.2% (inactive) | 6.5% (inactive) | 94.7 | -73.5% (inactive) | 106 | -0.588 (inactive) | -2.8e-05 (inactive) | 0.00618 (inactive) | 3.57% (inactive) | 20.4% (inactive) |
| O=C(NCCN1C(=O)C2C3C=CC(C3)C2C1=O)Nc1ccccn1 (stereo not drawn) | 635 | 0.8% (inactive) | 12.9% (inactive) | 72.4 | -12.9% (inactive) | 108 | -0.603 (inactive) | 1.9e-05 (inactive) | 0.00714 (inactive) | 7.16% (inactive) | 16.9% (inactive) |
| CN(C)CCCN1C(=O)c2oc3ccccc3c(=O)c2C1c1cccs1 (stereo not drawn) | 665 | -1.2% (inactive) | -8.2% (inactive) | 107 | -25.6% (inactive) | 132 | -0.443 (inactive) | 4e-06 (inactive) | 0.00339 (inactive) | 7.52% (inactive) | 8.07% (inactive) |
| CCN(CC)CCNC(=O)CCn1c(=S)[nH]c2cc3c(cc2c1=O)OCO3 | 380 | -3% (inactive) | -16.9% (inactive) | 99.9 | 7.2% (inactive) | 114 | -0.501 (inactive) | -2.4e-05 (inactive) | 0.00645 (inactive) | -5.94% (inactive) | 28.2% (inactive) |
| Cc1ccc(CNC(=O)COC(=O)c2c(C)noc2C)cc1 | 581 | 6.9% (inactive) | 23.2% (inactive) | 89.7 | 46% (inactive) | 57.1 | -0.449 (inactive) | -4.4e-05 (inactive) | 0.00349 (inactive) | -1.51% (inactive) | 16.4% (inactive) |
| CC1CCCC(C)N1C(=O)CSc1nnc(-c2cccs2)o1 (stereo not drawn) | 400 | -14% (inactive) | -29.6% (inactive) | 114 | -9.9% (inactive) | 101 | -0.382 (inactive) | -5.4e-05 (inactive) | 0.0042 (inactive) | -27.4% (inactive) | -68% (inactive) |
| CCOC(=O)c1c(C)[nH]c(C(=O)COC(=O)C2CC2C)c1C (stereo not drawn) | 378 | 0.3% (inactive) | -161% (inactive) | 1.8 | -20.9% (inactive) | 125 | -0.504 (inactive) | -5.4e-05 (inactive) | 0.00548 (inactive) | -45.3% (inactive) | -115% (inactive) |
| O=C(COC(=O)c1cccc(S(=O)(=O)N2CCc3ccccc32)c1)NC1CCS(=O)(=O)C1 (stereo not drawn) | 611 | 8.9% (inactive) | -6.2% (inactive) | 125 | -104% (inactive) | 111 | -0.283 (inactive) | -7.3e-05 (inactive) | 0.00577 (inactive) | 3.1% (inactive) | 12.9% (inactive) |
| COc1ccc(-n2ncc3c(NCCCN4CCOCC4)ncnc32)cc1 | 340 | 1.4% (inactive) | -6.2% (inactive) | 116 | 1.8% (inactive) | 118 | -0.59 (inactive) | -5.4e-05 (inactive) | 0.00402 (inactive) | 44.5% (inactive) | 7.05% (inactive) |
| CC(C)Oc1ccc(N2CC(C(=O)Nc3ccccc3F)CC2=O)cc1 (stereo not drawn) | 804 | 3.6% (inactive) | -2% (inactive) | 103 | -110% (inactive) | 128 | -0.438 (inactive) | 6.3e-06 (inactive) | 0.00384 (inactive) | 4.3% (inactive) | 37.6% (inactive) |
| CC1CCCCC1NC(=O)c1ccc(N2CCCC2=O)cc1 (stereo not drawn) | 536 | -21.7% (inactive) | -20.5% (inactive) | 142 | -20.8% (inactive) | 103 | -0.51 (inactive) | 3.4e-05 (inactive) | 0.00599 (inactive) | 5.47% (inactive) | -5.67% (inactive) |
| Cc1ccc(-c2cc(C(=O)Nc3cc(C)on3)c3ccccc3n2)c(C)c1 | 688 | 1.1% (inactive) | 11.6% (inactive) | 111 | -17.5% (inactive) | 115 | -0.543 (inactive) | -4.3e-05 (inactive) | 0.00596 (inactive) | 10.5% (inactive) | 38.8% (inactive) |
| COc1ccc(S(=O)(=O)N2CCN(CC(=O)Nc3ccc(F)c(F)c3)CC2)cc1 | 322 | -7.6% (inactive) | 9.7% (inactive) | 94.6 | -62.9% (inactive) | 97.3 | -0.51 (inactive) | -2.7e-05 (inactive) | 0.00502 (inactive) | 22.7% (inactive) | 32% (inactive) |
| COC(=O)CSc1nnc(-c2ccncc2)o1 | 366 | -6.8% (inactive) | -4.1% (inactive) | 94.2 | -16.8% (inactive) | 106 | -0.46 (inactive) | -4.6e-05 (inactive) | 0.00309 (inactive) | 6.97% (inactive) | 32.3% (inactive) |
| Cc1nc(CNS(=O)(=O)c2cccc(F)c2)cs1 | 307 | 5% (inactive) | 14.1% (inactive) | 87.9 | -10.3% (inactive) | 92.4 | -0.506 (inactive) | -3.7e-05 (inactive) | 0.00673 (inactive) | 7.13% (inactive) | 20.4% (inactive) |
| COc1ccc(C(=O)NCCSc2ccccn2)cc1 | 778 | 4.4% (inactive) | 3.3% (inactive) | 101 | 48% (inactive) | 95 | -0.478 (inactive) | -6.9e-05 (inactive) | 0.00549 (inactive) | -6.19% (inactive) | -64.3% (inactive) |
| CC(=O)NC(=O)NC1CSCC1OC(C)=O (stereo not drawn) | 590 | 1.2% (inactive) | 23.1% (inactive) | 99 | -110% (inactive) | 132 | -0.445 (inactive) | -1.3e-05 (inactive) | 0.00811 (inactive) | 11% (inactive) | 12% (inactive) |
| CC1(C)CC(=O)N(CC(=O)NCc2ccccc2)c2ccccc2S1(=O)=O | 807 | -1.7% (inactive) | -7.8% (inactive) | 123 | -20% (inactive) | 120 | -0.602 (inactive) | 1.2e-05 (inactive) | 0.00666 (inactive) | 12.3% (inactive) | 20.7% (inactive) |
| CCOc1ccccc1-c1nc(-c2ccc(C)nc2OC)no1 | 404 | 4.8% (inactive) | -2% (inactive) | 82.1 | 1.8% (inactive) | 96.3 | -0.552 (inactive) | 1.8e-05 (inactive) | 0.00778 (inactive) | -91.4% (inactive) | -227% (inactive) |
| CCOc1ccccc1N(CC(=O)NC1CCCC1)C(=O)CCCC(=O)Nc1ccccn1 | 369 | 5.3% (inactive) | 24.9% (inactive) | 102 | -20% (inactive) | 122 | -0.63 (inactive) | -2.4e-05 (inactive) | 0.00589 (inactive) | 5.25% (inactive) | 19.7% (inactive) |
| Cn1c(SCc2nc3ccccc3c(=O)[nH]2)nnc1-c1ccco1 | 748 | 0% (inactive) | 11.8% (inactive) | 104 | -141% (inactive) | 131 | -0.496 (inactive) | -6.5e-06 (inactive) | 0.00622 (inactive) | -0.0213% (inactive) | 25.9% (inactive) |
| Cc1nc2ccc(N3C(=O)CCC3=O)cc2[nH]1 | 282 | -8% (inactive) | 9.2% (inactive) | 92.3 | -42.2% (inactive) | 113 | -0.553 (inactive) | 5.4e-06 (inactive) | 0.00593 (inactive) | 6.8% (inactive) | 15.6% (inactive) |

Reference: PubChem BioAssay
